# Inconclusive results are not listed. Entries that show only a call come without a potency. Unmarked numbers belong to inactive results. Activity calls are given as the source filed them. Calls follow the shape of the dose curve; as a rule, active = well fitted curve in the direction sought with a large enough effect in the repeat runs; inconclusive = weak or mixed curves; inactive = no such curve, though single readings can be large; an effect the other way counts as inactive or inconclusive.
# Assays:
# [1] = target: Cytochrome P450 2D6 (Homo sapiens) (UniProt P10635); assay: Cytochrome P450 Family 2 Subfamily D Member 6 (CYP2D6) small molecule antagonists: luciferase reporter qHTS assay (AID 1671196); details: P450-Glo CYP2D6 enzyme assay, luciferin luminescence, 1 h; series mostly up to 115 µM; also: nearly all actives have a fitted effect of over 50% in size; also: potency is read from the fitted curve at half-maximal effect
# Summary of the method: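 Luminescence (RLU), read 20 min after detection reagent, indicated CYP2D6 conversion of proluciferin to luciferin during a 1 h NADPH-dependent reaction at room temperature.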
# [2] = target: Cytochrome P450 2C19 (Homo sapiens) (UniProt P33261); assay: Cytochrome P450 Family 2 Subfamily C Member 19 (CYP2C19) small molecule antagonists: luciferase reporter qHTS assay (AID 1671197); details: P450-Glo CYP2C19 enzyme, luciferin luminescence, 1 h; series mostly up to 115 µM; also: nearly all actives have a fitted effect of over 65% in size
# Summary of the method: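 Relative luminescence units recorded 20 min after the detection reagent stopped a 1 h, 37C CYP2C19 reaction on proluciferin substrate, which was started by NADPH regeneration following 10 min room-temperature compound preincubation; ketoconazole positive control.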
# [3] = target: Cytochrome P450 2C9 (Homo sapiens) (UniProt P11712); assay: Cytochrome P450 Family 2 Subfamily C Member 9 (CYP2C9) small molecule antagonists: luciferase reporter qHTS assay (AID 1671198); details: P450-Glo CYP2C9 enzyme assay, luciferin luminescence; series mostly up to 115 µM; also: nearly all actives have a fitted effect of over 50% in size
# Summary of the method: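 P450-Glo proluciferin substrate with CYP2C9 enzyme; 10 min RT preincubation, then NADPH regeneration 1 h at 37C; luciferin detection reagent 20 min RT, luminescence in relative luminescence units.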
# [4] = target: Cytochrome P450 1A2 (Homo sapiens) (UniProt P05177); assay: Cytochrome P450 Family 1 Subfamily A Member 2 (CYP1A2) small molecule antagonists: luciferase reporter qHTS assay (AID 1671199); details: P450-Glo CYP1A2 enzyme, luciferin luminescence, 1 h; series mostly up to 53 µM; also: nearly all actives have a fitted effect of over 50% in size; also: potency is read from the fitted curve at half-maximal effect
# Summary of the method: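 CYP1A2 turnover of a luminogenic substrate was quantified after 1 h with NADPH regeneration at room temperature. Furafylline served as positive control.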
# [5] = target: Voltage-gated inwardly rectifying potassium channel KCNH2 (Homo sapiens) (UniProt Q12809); assay: Human Ether-a-go-go-Related Gene (hERG) channel small molecule antagonists: fluorescence cell-based qHTS assay (AID 1671200); details: hERG-U2OS cells, FluxOR thallium flux fluorescence; series mostly up to 76.8 µM;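 also: hERG-expressing U2OS cells given a thallium stimulus after FluxOR II dye loading; nearly all actives have a fitted effect of over 50% in size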
# Summary of the method: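 Quantitative HTS in hERG-U2OS cells: thallium entry through the channel reports activity, read as continuous 480/540 nm fluorescence over 2 min after stimulus addition.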
# [6] = target: Cytochrome P450 3A4 (Homo sapiens) (UniProt P08684); assay: Cytochrome P450 Family 3 Subfamily A Member 4 (CYP3A4) small molecule antagonists: luciferase reporter qHTS assay (AID 1671201); details: P450-Glo CYP3A4 enzyme, luciferin luminescence, 1 h; series mostly up to 115 µM; also: nearly all actives have a fitted effect of over 50% in size
# Summary of the method: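 Inhibition of CYP3A4 is measured as loss of light: the enzyme converts a proluciferin substrate to luciferin, detected luminescently. Reaction ran 1 h at room temperature with NADPH regeneration after a 10 min compound preincubation.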
# Sequence of Cytochrome P450 3A4 (Homo sapiens) (P08684 whole entry, looked up): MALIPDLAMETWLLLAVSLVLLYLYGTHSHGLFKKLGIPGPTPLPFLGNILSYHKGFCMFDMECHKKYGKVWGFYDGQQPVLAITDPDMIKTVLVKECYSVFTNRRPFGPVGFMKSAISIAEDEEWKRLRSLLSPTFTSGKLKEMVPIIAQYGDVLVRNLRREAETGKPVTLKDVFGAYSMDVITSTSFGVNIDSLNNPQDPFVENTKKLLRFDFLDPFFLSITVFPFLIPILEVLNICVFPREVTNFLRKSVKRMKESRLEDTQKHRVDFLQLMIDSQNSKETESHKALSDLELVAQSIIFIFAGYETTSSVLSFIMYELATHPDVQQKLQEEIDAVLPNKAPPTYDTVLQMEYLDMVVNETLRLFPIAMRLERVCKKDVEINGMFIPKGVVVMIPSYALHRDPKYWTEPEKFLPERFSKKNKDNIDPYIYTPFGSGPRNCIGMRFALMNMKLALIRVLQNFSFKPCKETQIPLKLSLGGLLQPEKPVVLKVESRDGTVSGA
# Sequence of Cytochrome P450 2C19 (Homo sapiens) (P33261 whole entry, looked up): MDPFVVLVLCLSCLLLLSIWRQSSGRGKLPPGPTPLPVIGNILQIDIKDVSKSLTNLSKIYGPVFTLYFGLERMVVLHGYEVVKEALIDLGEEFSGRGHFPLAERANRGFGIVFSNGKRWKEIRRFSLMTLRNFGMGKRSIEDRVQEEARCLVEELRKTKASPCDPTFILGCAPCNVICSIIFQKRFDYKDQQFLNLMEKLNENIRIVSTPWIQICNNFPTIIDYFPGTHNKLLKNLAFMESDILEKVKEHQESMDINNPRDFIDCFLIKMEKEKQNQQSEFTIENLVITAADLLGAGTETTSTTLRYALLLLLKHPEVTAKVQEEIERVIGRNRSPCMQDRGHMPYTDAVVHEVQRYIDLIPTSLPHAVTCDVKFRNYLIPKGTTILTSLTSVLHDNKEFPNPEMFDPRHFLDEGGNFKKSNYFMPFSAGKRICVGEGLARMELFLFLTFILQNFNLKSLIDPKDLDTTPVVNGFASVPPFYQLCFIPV
# Sequence of Voltage-gated inwardly rectifying potassium channel KCNH2 (Homo sapiens) (Q12809 whole entry, looked up): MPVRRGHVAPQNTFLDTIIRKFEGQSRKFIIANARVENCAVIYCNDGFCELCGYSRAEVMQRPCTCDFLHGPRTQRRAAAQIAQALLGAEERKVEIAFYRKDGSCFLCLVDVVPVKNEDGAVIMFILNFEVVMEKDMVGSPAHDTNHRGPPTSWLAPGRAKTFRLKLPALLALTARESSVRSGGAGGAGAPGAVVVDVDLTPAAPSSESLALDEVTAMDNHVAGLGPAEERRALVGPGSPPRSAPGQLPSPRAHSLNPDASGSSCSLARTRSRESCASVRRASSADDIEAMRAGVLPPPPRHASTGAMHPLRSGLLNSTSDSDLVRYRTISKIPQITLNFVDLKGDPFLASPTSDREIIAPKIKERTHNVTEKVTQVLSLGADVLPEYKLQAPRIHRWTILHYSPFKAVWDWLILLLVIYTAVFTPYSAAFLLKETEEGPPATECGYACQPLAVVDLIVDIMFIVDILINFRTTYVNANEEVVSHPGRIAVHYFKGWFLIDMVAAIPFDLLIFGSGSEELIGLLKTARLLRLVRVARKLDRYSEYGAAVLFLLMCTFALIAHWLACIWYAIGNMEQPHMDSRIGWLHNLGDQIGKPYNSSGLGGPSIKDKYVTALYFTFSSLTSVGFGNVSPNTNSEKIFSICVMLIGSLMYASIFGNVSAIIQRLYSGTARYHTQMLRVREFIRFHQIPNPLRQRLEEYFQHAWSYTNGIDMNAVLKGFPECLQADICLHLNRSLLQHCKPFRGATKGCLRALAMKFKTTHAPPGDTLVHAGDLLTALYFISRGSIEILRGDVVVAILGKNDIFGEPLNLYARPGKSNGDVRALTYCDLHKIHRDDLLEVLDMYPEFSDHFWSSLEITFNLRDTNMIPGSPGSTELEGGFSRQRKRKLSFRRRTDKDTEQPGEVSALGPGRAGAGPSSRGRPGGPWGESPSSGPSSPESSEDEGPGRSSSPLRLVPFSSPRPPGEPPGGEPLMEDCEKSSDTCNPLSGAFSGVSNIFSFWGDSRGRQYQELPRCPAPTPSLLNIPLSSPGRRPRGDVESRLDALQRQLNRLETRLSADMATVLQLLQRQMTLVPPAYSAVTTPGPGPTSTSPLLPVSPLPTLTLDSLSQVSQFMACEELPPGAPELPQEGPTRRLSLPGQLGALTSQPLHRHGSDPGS
# Sequence of Cytochrome P450 2D6 (Homo sapiens) (P10635 whole entry, looked up): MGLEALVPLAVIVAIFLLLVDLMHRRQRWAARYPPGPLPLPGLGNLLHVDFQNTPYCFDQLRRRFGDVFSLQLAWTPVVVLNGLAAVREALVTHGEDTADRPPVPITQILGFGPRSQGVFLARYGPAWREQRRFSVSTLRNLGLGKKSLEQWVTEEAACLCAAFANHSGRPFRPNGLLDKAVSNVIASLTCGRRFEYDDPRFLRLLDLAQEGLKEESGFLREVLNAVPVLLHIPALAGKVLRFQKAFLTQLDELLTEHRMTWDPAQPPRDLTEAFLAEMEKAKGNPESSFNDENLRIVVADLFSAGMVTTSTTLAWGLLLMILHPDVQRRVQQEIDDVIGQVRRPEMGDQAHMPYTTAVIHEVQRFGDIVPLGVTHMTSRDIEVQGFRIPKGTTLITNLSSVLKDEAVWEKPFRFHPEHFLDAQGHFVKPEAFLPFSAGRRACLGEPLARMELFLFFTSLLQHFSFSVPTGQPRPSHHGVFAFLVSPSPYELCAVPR
# Sequence of Cytochrome P450 1A2 (Homo sapiens) (P05177 whole entry, looked up): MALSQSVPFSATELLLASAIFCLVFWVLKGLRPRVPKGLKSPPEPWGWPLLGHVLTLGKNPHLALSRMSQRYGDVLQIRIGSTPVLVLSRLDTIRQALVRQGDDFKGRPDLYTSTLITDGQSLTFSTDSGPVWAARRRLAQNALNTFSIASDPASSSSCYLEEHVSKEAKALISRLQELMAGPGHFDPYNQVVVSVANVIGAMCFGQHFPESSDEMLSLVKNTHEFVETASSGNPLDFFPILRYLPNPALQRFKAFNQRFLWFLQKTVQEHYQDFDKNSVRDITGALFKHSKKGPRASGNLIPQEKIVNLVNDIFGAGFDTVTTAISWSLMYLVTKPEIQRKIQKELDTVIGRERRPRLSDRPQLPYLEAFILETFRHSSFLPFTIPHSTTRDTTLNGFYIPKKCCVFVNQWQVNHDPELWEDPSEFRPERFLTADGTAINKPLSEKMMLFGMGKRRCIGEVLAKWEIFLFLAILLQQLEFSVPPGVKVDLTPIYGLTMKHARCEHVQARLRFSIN
# Sequence of Cytochrome P450 2C9 (Homo sapiens) (P11712 whole entry, looked up): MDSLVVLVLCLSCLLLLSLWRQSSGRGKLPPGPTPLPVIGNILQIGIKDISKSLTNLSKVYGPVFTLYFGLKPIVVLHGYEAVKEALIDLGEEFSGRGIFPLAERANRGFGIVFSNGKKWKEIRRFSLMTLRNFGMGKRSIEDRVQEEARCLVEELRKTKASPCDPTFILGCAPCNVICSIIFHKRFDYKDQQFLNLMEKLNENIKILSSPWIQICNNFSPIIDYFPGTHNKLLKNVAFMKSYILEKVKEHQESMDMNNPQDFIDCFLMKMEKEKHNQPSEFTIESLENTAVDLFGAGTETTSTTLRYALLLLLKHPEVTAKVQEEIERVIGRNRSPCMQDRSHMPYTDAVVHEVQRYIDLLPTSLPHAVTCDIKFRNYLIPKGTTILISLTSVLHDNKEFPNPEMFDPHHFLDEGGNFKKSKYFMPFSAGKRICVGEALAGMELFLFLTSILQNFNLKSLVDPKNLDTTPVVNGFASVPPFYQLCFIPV
Structure (SMILES),Potency [1],Potency [2],Potency [3],Potency [4],Potency [5],Potency [6],"activity change, negative = inhibition [2]","activity change, negative = inhibition [3]","activity change, negative = inhibition [6]"
CCCCC(CC)COCCO (stereo not given),inactive,inactive,inactive,17.8 µM (active),inactive,inactive,–,–,–
CNS(=O)(=O)CCc1ccc2[nH]cc(C3CCN(C)CC3)c2c1,34.7 µM (active),inactive,inactive,inactive,inactive,inactive,–,–,–
Cc1nc2n(c(=O)c1CCN1CCC(c3noc4cc(F)ccc34)CC1)CCC[C@H]2O,6.01 µM (active),–,–,inactive,–,–,18.1% [at 23.6 µM],0.924% [at 23.6 µM],3.18% [at 23.6 µM]
COc1ccc(C2CNC(=O)C2)cc1OC1CCCC1 (stereo not given),inactive,inactive,inactive,13.8 µM (active),inactive,inactive,–,–,–
O=C1CC(c2ccc(Cl)cc2)CC(=O)N1,inactive,inactive,inactive,27.5 µM (active),inactive,inactive,–,–,–
Oc1ccccc1-c1nnco1,inactive,inactive,inactive,30.9 µM (active),inactive,inactive,–,–,–
c1ccc2c(c1)ccc1c3ccccc3ccc21,inactive,inactive,inactive,0.725 µM (active),inactive,inactive,–,–,–
CCCCCCCCSCC,inactive,inactive,inactive,inactive,inactive,inactive,–,–,–
O=C(OCc1ccccc1)C(=O)OCc1ccccc1,inactive,inactive,inactive,inactive,inactive,inactive,–,–,–
CN=C(NC#N)Nc1ccc(C2=NNC(=O)CC2C)cc1 (stereo not given),inactive,inactive,inactive,inactive,inactive,inactive,–,–,–
NS(=O)(=O)c1ccc(NC(=O)CCC(=O)O)cc1,inactive,inactive,inactive,inactive,inactive,inactive,–,–,–

# Source: PubChem BioAssay (Tox21)
